Screening results from PubChem BioAssay.
ALDH1A1 block – qHTS Assay for Inhibitors of Aldehyde Dehydrogenase 1 (ALDH1A1) | Potency, µM (series often up to 75.3 µM), without a hit: at the top dose activity, negative = inhibition, usual class: inhibitors | Aldehyde dehydrogenase 1A1 (Homo sapiens), P00352 | 7.3% of 220,000 active | Purified ALDH1A1, NADH fluorescence, propionaldehyde substrate; active = well fitted inhibition curve with a large enough effect, not every such curve was filed as active; inconclusive = small, poorly fitted or top-dose-only effect, or another doubt; inactive = no such curve, though single readings can be large or run the other way;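 note: plate controls were no enzyme wells and a reference inhibitor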
RORgamma inh – qHTS for inhibitors of ROR gamma transcriptional activity; Nuclear receptor ROR-gamma (Mus musculus), P51450; Drosophila S2 Gal4-RORgamma UAS-luciferase reporter, 20 h; Potency, µM (series often up to 53.6 µM), inactives show at the top dose activity change, negative = inhibition, actives largely listed as inhibitors; 5.4% of 310,000 active; note: nearly all actives have a fitted effect of over 60% in size
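A Gal4/UAS one-hybrid system in insect cells: metallothionein-promoter Gal4–ROR gamma fusion plus Photinus luciferase reporter. Copper sulfate 700 uM final, 20 hr ambient incubation, luminescent detection after 10 min with reagent.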
Gal4-VP16 FLuc – VP16 counterscreen qHTS for inhibitors of ROR gamma transcriptional activity | Potency, µM (series often up to 53.6 µM), inactives show at the highest dose activity, negative = inhibition, actives largely listed as inhibitors | 3.5% of 310,000 active | Drosophila S2 Gal4-VP16 UAS-luciferase, luminescence, 20 h;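 note: Gal4-VP16 expression switched on by copper sulfate through the metallothionein promoter; nearly all actives have a fitted effect of over 50% in size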
Sfp inh – qHTS Assay for Inhibitors of Bacillus subtilis Sfp phosphopantetheinyl transferase (PPTase); Potency, µM, without a hit: largest response in the series, negative = inhibition, usual class: inhibitors; Biochemical Sfp PPTase activity, qHTS; 3.5% of 310,000 active; 4'-phosphopantetheinyl transferase ffp (Bacillus subtilis), Q9F4F7;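 note: the enzyme is Sfp with the accession as filed and its product quenches rhodamine fluorescence; 0% = enzyme reaction without inhibitor and -100% = no enzyme wells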
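Fluorescence-quenching assay: 15 nM Sfp-PPTase preincubated 15 min at room temperature with compound, then 5 uM rhodamine-CoA and 12.5 uM BHQ-2-labelled YbbR peptide added. Fluorescence (ex 525/em 598 nm) read at start and after 30 min; difference gives rate.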
PLK1 PBD block – qHTS for Inhibitors of PLK1-PDB (polo-like kinase 1 - polo-box domain): Primary Screen; Potency, µM, for inactives: max response, negative = inhibition, hits mostly inhibitors; Plk1 PBD binding of FITC phosphopeptide, fluorescence polarization; 2.8% of 360,000 active; AID 720504, 2013; note: series mostly up to about 57 µM; nearly all actives have a fitted effect of over 65% in size
Target sequence (P53350 whole entry, looked up, the tested form may be a part): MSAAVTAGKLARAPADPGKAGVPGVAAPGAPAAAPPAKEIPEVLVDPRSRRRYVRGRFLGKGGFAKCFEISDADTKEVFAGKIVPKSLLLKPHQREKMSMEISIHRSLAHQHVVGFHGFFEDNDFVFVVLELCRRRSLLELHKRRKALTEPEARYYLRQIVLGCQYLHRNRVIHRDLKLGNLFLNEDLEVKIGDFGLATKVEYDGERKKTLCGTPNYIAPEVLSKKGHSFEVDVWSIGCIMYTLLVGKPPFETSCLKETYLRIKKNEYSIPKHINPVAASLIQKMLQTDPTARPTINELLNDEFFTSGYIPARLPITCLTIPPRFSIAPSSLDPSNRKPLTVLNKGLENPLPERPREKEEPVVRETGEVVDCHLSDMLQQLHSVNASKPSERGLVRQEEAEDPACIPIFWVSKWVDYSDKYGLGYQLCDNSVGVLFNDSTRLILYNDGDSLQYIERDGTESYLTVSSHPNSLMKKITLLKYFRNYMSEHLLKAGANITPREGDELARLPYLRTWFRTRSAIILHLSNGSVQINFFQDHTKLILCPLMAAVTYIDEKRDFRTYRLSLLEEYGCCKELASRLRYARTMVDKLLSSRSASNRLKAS
An asterisk follows results filed as active; ? = inconclusive; . = no result given; ! = not active in a repeat; [ ] = dose if it differs, or a comment. Hits are enriched below; roughly 12% of the tested compounds scored in any of these assays. Unless noted, calls come from the whole dose curve; as a rule, active = well fitted curve in the direction sought with a large enough effect; inconclusive = small, poorly fitted or top-dose-only effect, or another doubt; inactive = no such curve, though single readings can be large; an effect the other way counts as inactive or inconclusive. Unless noted, % is set by controls: 0 for no effect and ±100 for the full control effect; potency is the fitted concentration of half-maximal effect.

SMILES	ALDH1A1 block	RORgamma inh	Gal4-VP16 FLuc	Sfp inh	PLK1 PBD block
O=C(Nc1cccnc1)c1cc(-c2cccc(Cl)c2)on1	.	-3.0%	0.5%	4.0%	23.8µM*
CC(=O)Nc1cnc(-c2cc(C)c(O)c(C)c2)cn1	.	.	.	.	-15.1%
CN(CC1COc2ccccc2O1)C(=S)NC1CCCCC1 (centres undefined)	?	12.6µM*	?	-1.4%	-8.9%
CNS(=O)(=O)c1ccc2c3c(cccc13)C(=O)N2	.	45.6%	-4.6%	3.3%	-10.7%
Cc1nc(NC(=O)COC(=O)C(NC(=O)c2ccco2)C(C)C)c(Cl)cc1Cl (centres undefined)	25.1µM*	0.6%	4.4%	-6.0%	-5.1%
O=C(CC1(O)C(=O)N(Cc2ccc3c(c2)OCO3)c2ccccc21)c1ccccc1 (centres undefined)	8.91µM*	-17.5%	3.7%	4.7%	-7.8%
CC(Nc1ccc(Cl)cc1)c1cc(Cl)ccc1O (centres undefined)	-1.0%	?	12.6µM*	-24.5%	0.6%
CCOc1ccccc1NC(=S)Nc1ccc(S(N)(=O)=O)cc1	-7.2%	11.2µM*	-25.7%	9.2%	-17.7%
CCOC(=O)c1cc(OCC)c2c(ccc3cc(OC)ccc32)n1	.	.	.	.	-7.4%
Cc1nc2nc(SCC(=O)c3ccc([N+](=O)[O-])cc3)[nH]c2cc1Br	?	2.51µM*	?	-3.4%	-20.3%
Cc1c(Br)c([N+](=O)[O-])nn1CC(=O)NCc1ccccc1	-0.9%	-1.5%	4.9%	6.5%	11.9µM*
C/C(=N\NC(=O)c1ccc(Br)cc1)c1cccc(NC(=O)c2cccnc2)c1	0.0%	17.8µM*	1.1%[10 µM]	0.6%	1.8%
NC(=S)NNC(=O)c1ccccc1	3.5%	2.82µM*	22.4µM*	-2.6%	-4.1%
CCOC(=O)C(C)Sc1nc(=O)n2ccccc2n1 (centres undefined)	-4.5%	-1.4%	1.1%	6.4%	23.8µM*
C=C(C)COc1ccc(-c2[nH]ncc2-c2ccc(OC)c(OC)c2)c(O)c1	-0.9%	1.78µM*	2.51µM*	14.5%	0.8%
COC(=O)C1OCOC2C(C(=O)OC)OCOC12 (centres undefined)	.	.	.	.	-6.5%
CSc1ccccc1C(=O)C1CCCN(C(=O)c2cccc(Cn3cccn3)c2)C1 (centres undefined)	.	.	.	.	-27.4%
Cc1cc(=S)[nH]c2c(C)cccc12	-15.5%	11.2µM*	?	14.4%	?
CCCC(C)Sc1nc2c([nH]1)c(=S)n(C)c(=O)n2C (centres undefined)	.	.	.	.	-6.1%
CCOC(=O)C1=C[C@@H](CC)N(S(=O)(=O)c2ccccc2)[C@H]1c1ccccc1	.	.	.	.	2.1%
COc1ccc(-n2c(-c3ccc(C(C)(C)C)cc3)n[nH]c2=S)c(OC)c1	.	.	.	.	-7.4%
CS(=O)(=O)c1ccc(-c2nnc(NC(=O)c3ccc(S(=O)(=O)N4CCCC4)cc3)o2)cc1	.	.	.	.	-6.8%
COc1cc(NCCC(=O)O)c2ncccc2c1	22.4%[13.5 µM]	.	.	.	.
S=C(NCC1CCCO1)Nc1cc(Cl)c(Cl)cc1Cl (centres undefined)	-4.6%	3.16µM*	17.8µM*	20.0%	-10.1%
NC(=O)/N=C(\N)NC(=O)c1ccccc1	-4.8%[13.5 µM]	.	.	.	.
SMILES	ALDH1A1 block	RORgamma inh	Gal4-VP16 FLuc	Sfp inh	PLK1 PBD block
COc1ccc(/C=C2/CCc3ccccc3C2=O)cc1CN1CCOCC1	-0.1%	42.3%	-13.6%	1.0%	-10.1%
O=C(Cn1sc2ccccc2c1=O)NC12CC3CC(CC(C3)C1)C2	0.0708µM*	3.55µM*	0.501µM*	2.51µM*	2.99µM*
CN(C)S(=O)(=O)c1cccc(NC(=S)NC2CCCCC2)c1	-12.7%	-39.7%	12.0%	7.0%	-8.3%
CCOC(=O)c1cnc(-n2nc(C)cc2C)nc1NCc1ccc2c(c1)OCO2	-8.7%	3.55µM*	3.16µM*	-11.8%	-1.4%
C/C(=N\Nc1ccccn1)c1ccc(N2CCOCC2)cc1	-3.9%	7.08µM*	?	4.8%	0.5%
CC(=O)OC1COC(n2c(O)c(N=NC(N)=S)c3ccccc32)C(OC(C)=O)C1OC(C)=O (centres undefined)	.	6.31µM*	10µM*	3.6%	-9.5%
CC(C)=CCC1C(=O)N(c2ccccc2)N(c2ccccc2)C1=O	.	-20.0%[10 µM]	?	-6.9%	.
CCC(=O)Oc1ccc2oc(=O)cc(C)c2c1	?	?	23.9%	2.0%	-1.8%
CCCn1c(N)c(N(CCOC)C(=O)c2ccc(S(=O)(=O)N3CCOCC3)cc2)c(=O)[nH]c1=O	.	.	.	.	1.4%
O=C(N/N=C/c1ccc(F)cc1)c1sccc1OCc1ccc(F)cc1	-1.8%	-3.7%	22.0%	-30.0%	-5.8%
COc1ccccc1-c1ccc(=O)n(CC(=O)NC2CCc3ccccc32)n1 (centres undefined)	-2.2%	3.55µM*	?	35.5µM*	-10.7%
CCn1c(COc2ccccc2C)nc2ccccc21	?	?	?	12.9%	-7.1%
CN(C)C(=O)c1cccc(-c2cccc3nccn23)c1	.	.	.	.	-8.0%
Cc1ccc(S(=O)(=O)N2CCN(CC(=O)Nc3ccccc3Cl)CC2)cc1	.	.	.	.	7.0%
Cc1cc(OCC(=O)N[C@@H](Cc2ccccc2)c2nc3ccccc3[nH]2)ccc1Cl	12.1%	20µM*	?	16.6%	-0.4%
COc1ccc(CN2CCN(Cc3ccco3)CC2)cc1	.	-1.2%	-3.9%	?	-2.1%
CC(=O)NCCNc1ccnc(-c2ccccc2C(F)(F)F)n1	?	1.0%	-1.3%	-3.8%	.
Cc1ccc(-c2c3c([nH]c(=S)c2C#N)CCCC3)o1	7.94µM*	-19.1%	-1.4%	8.91µM*	11.9µM*
COc1cccc(/C=N/Nc2nn3cnnc3c3ccccc23)c1	?	-2.5%	0.2%	56.2µM*	1.3%
CN(C)CC1CCCCC1OC(=O)c1ccc(S(=O)(=O)N(C)c2ccccc2)cc1 (centres undefined)	.	-21.8%	-0.4%	13.2%	-3.6%
Cc1cccc(CN2CCN(C(C)C(=O)NC(C)c3ccccc3)CC2)c1 (centres undefined)	.	13.3%	-0.5%	63.1µM*	4.9%
Cc1ccccc1OCC(=O)N(Cc1ccc(N(C)C)cc1)C1CCS(=O)(=O)C1 (centres undefined)	11.2µM*	40.0%	-5.5%	6.3%	-8.9%
CCOC(=O)[C@H]1[C@H]2COc3ccc(Br)cc3[C@H]2N2C(=O)CN(Cc3ccc(Cl)cc3)C(=O)[C@@]12C	.	.	.	.	-3.7%
O=C(O)c1ccc(NNC(=S)Nc2cc(C(F)(F)F)ccc2Cl)cc1	.	3.16µM*	?	89.1µM*	21.2µM*
CCn1nc(C)c(CNC(=O)c2cc(COc3cncc(Cl)c3)on2)c1C	.	16.2%	-0.3%	5.9%	23.8µM*
COC(=O)C1=C(C)N(CCc2ccc(OC)cc2)C(=O)C1	10µM*	-29.6%	8.7%	5.0%	-3.9%
O=C1NC[C@H](CCCCN2C[C@H](Cc3ccc(O)cc3)N(Cc3ccccc3)C(=O)C2=O)N(CC2CCCCC2)C1=O	.	.	.	.	-17.8%
COc1ccc(Cc2c(-c3ccc(Cl)cc3)nc3cc(C)c(Br)c(C)n23)c(C)c1	.	.	.	.	1.9%
CCCc1nnc(SCC(=O)Nc2ccc(OC)cc2)n1N	?	-5.6%	1.3%	-4.7%	-5.3%
